A number with no mark means an inactive call. Inconclusive results are not listed. The source made the active and inactive calls. Unless noted, the call rests on the fitted dose curve; in most records, active means well fitted curve in the direction sought with a large enough effect; inconclusive means small, poorly fitted or top-dose-only effect, or another doubt; inactive means no such curve, though single readings can be large; an effect the other way counts as inactive or inconclusive.
What was measured:
[1] = molecular target: Lysosomal acid glucosylceramidase (Homo sapiens) (UniProt P04062); test: Glucocerebrosidase-p2 (AID 348; in the data active means potency below about 10 µM; further: potency means the concentration at half of the fitted maximal effect); conditions: purified GBA, blue fluorogenic substrate, 40 min
In short: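 Compounds titrated from 0.6 nM upwards against 0.2 nM enzyme in pH 5.9 citric acid/KH2PO4, taurocholate, tween-20; blue fluorogenic substrate 80 uM, 40 min room temperature, stopped and read Ex 365/Em 440 for AC50.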

[2] = AP1 Signaling Pathway (AID 357; active means well fitted curve in either direction with a large enough effect, not every such curve was filed as active;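 further: ME-180 reporter cells stimulated with EGF at its EC50 level; on the % scale 0 is the no-effect control and ±100 the full control effect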); conditions: ME-180 AP-1-bla reporter, EGF-induced, beta-lactamase ratio, 5 h; at 7.69 µM (top of the series) unless noted
In short: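 Read-out was the 460nm/530nm emission ratio (excitation 405nm) after CCF4 loading for 2.5 hours at room temperature. Cells carried an AP-1-driven beta-lactamase reporter, were stimulated with EC50 EGF plus compound for 5 hours, and AC50 values came from titrations.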

[3] = molecular target: Cytochrome P450 1A2 (Homo sapiens) (UniProt P05177); test: p450-cyp1a2 (AID 410; calls by dose curve; further: potency means the concentration at half of the fitted maximal effect); conditions: recombinant CYP1A2, luciferin-ME demethylation, luminescence; series mostly up to 57 µM
In short: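 Human CYP1A2 (20nM) demethylated Luciferin-ME at its Km (100uM) in 100mM KPO4. After 10 min compound preincubation, NADPH regeneration ran the reaction 60 min at room temperature. Luciferin was read by luminescence, normalized to 57 uM furafylline.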

[4] = NFAT Signaling Pathway (AID 444; active means well fitted curve in either direction with a large enough effect, not every such curve was filed as active;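 further: carbachol stimulus at about its EC50 of 1 µM final; on the % scale 0 is the no-effect control and ±100 the full control effect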); conditions: Jurkat NFAT-bla M1, carbachol, beta-lactamase ratio, 5 h; at 7.69 µM (top of the series) unless noted
In short: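 Jurkat cells with NFAT-driven β-lactamase reporter and co-expressed M1 receptor, stimulated with carbachol (final 1 uM, ~EC50), compound titration, 5 h at 37 °C. CCF4 loaded 1 h at RT; 460/530 nm ratio gave %activity and AC50.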

[5] = Stat Signaling Pathway (AID 446; active means well fitted curve in either direction with a large enough effect, not every such curve was filed as active;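 further: ME-180 cervical cancer cells given 40 pM IL-6 alongside compound; SIE-controlled beta-lactamase reporter measured as 460/530 nm FRET emission ratio; on the % scale 0 is the no-effect control and ±100 the full control effect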); conditions: ME-180 SIE beta-lactamase reporter, IL-6 stimulated, 5 h; at 7.69 µM (top of the series) unless noted
In short: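 Screening format detects activators and inhibitors alike: ME-180 SIE-bla cells stimulated at 40 pM IL-6 for 5 hrs with compound, then dual-emission beta-lactamase read at 405 nm excitation.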

[6] = molecular target: Glucocorticoid receptor (Homo sapiens) (UniProt P04150); test: GR-GFP Redistribution (AID 450;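 active means compounds whose dose series gives a full or clear partial fitted curve of increased nuclear translocation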; further: potency means the concentration at half of the fitted maximal effect); conditions: U2OS GR-GFP nuclear translocation, laser cytometry, 2 h
[7] = molecular target: Glucocorticoid receptor (Homo sapiens) (UniProt P04150); test: GR-EFC Redistribution (AID 451; calls by dose curve; further: potency means the concentration at half of the fitted maximal effect); conditions: CHO-K1 GR-EFC translocation, beta-gal luminescence, 2 h
In short: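 CHO-K1 cells expressing nuclear EA and GR-ED fragments of b-gal; compounds titrated up to 46 uM final, 2 h at 37 C. GR nuclear translocation read as complemented b-gal luminescence after 1 h RT detection.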

[8] = molecular target: Mitogen-activated protein kinase 10 (Mus musculus) (UniProt Q61831); test: JNK3 AlphaScreen Assay (AID 530; active means well fitted curve in either direction with a large enough effect, not every such curve was filed as active;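 further: kinase came from lysate of stimulated human HepG2 cells; signal reports phosphorylation of biotinylated GST-cJun 1-79 at Ser73 with 10 µM ATP; on the % scale 0 is the no-effect control and ±100 the full control effect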); conditions: JNK3 lysate, c-Jun phosphorylation; series mostly up to 57.1 µM
In short: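 qHTS format: compounds tested as titrations against IL-1beta/TNF-alpha-activated HepG2 lysate JNK3 with biotin-GST-cJun substrate and 10 uM ATP at room temperature. Loss of anti-phospho-cJun AlphaScreen signal indicates inhibition.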

[9] = molecular target: 3',5'-cyclic-AMP phosphodiesterase 4B (Homo sapiens) (UniProt Q07343); test: qHTS Assay for Inhibitors of PDE-IV (AID 607; active means well fitted activation curve with a large enough effect in the main read-out, with a control signal flat, not every such curve was filed as active; further: % of control where 0% means no effect); conditions: HEK293 ACTOne CNG channel cells, membrane potential fluorescence; series mostly up to 22.9 µM
In short: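 The readout is membrane depolarisation from a cAMP-sensing CNG channel, detected with a potential dye at ex 535/em 590. Cells were HEK293-derived (endogenous PDE-IV) at 1000 cells/well, titrated up to 22.9 uM final.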

[10] = molecular target: Cytochrome P450 3A4 (Homo sapiens) (UniProt P08684); test: qHTS Assay for Activators of Cytochrome P450 3A4 (AID 885); conditions: recombinant CYP3A4, Luciferin-PPXE luminescence, 60 min; series mostly up to 57.1 µM; further: nearly all actives have a fitted effect of over 65% in size
In short: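 Steps: enzyme/substrate mix dispensed; compound added, 10 min RT; NADPH regeneration solution added, 60 min RT; luciferin detection buffer stops reaction; 20 min later luminescence measured.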

[11] = molecular target: Dual specificity protein kinase CLK4 (Homo sapiens) (UniProt Q9HAZ1); test: qHTS Assay for Inhibitors of CDC-like Kinase 4 (Kinase-Glo Assay) (AID 1770); conditions: recombinant Clk4, Kinase-Glo ATP depletion luminescence; series mostly up to 66.7 µM; further: nearly all actives have a fitted effect of over 65% in size; further: potency means the concentration at half of the fitted maximal effect
In short: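 Clk4 25 nM, RS peptide 100 uM, ATP 1 uM, pH 7.5 Tris, 10 mM MgCl2, 2.5 mM DTT; 4.5 h RT; ATP depletion read by Kinase-Glo luminescence.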

[12] = molecular target: Dual specificity protein kinase CLK4 (Homo sapiens) (UniProt Q9HAZ1); test: qHTS Assay for Inhibitors of CDC-like Kinase 4 (ADP-Glo Assay) (AID 1771); conditions: recombinant CLK4, ADP-Glo luminescence; series mostly up to 80 µM; further: nearly all actives have a fitted effect of over 70% in size; further: potency means the concentration at half of the fitted maximal effect
In short: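 Clk4 (25 nM) was incubated 1 hr at room temperature with 100 uM RS repeat peptide and 1 uM ATP in buffer with 2 mM MgCl2, 0.5 mM EGTA, 2.5 mM DTT. ADP formed was quantified by ADP-Glo luminescence.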

[13] = Primary qHTS for small molecule stabilizers of the endoplasmic reticulum resident proteome: Secreted ER Calcium Modulated Protein (SERCaMP) assay (AID 1508630); conditions: SH-SY5Y GLuc-SERCaMP (Gaussia luciferase released on ER calcium loss) secretion, thapsigargin, luminescence; series mostly up to 38.4 µM; further: on the % scale 0 is the no-effect control and ±100 the full control effect
In short: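 GLuc-SERCaMP-expressing SH-SY5Y cells, pretreated 16 h with compound, are challenged with thapsigargin to empty ER calcium stores; after 4 h, coelenterazine is added directly to the medium and luminescence is imaged.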

[14] = qHTS Assay for Identification of Small Molecule Agonists for Hypoxia Response Element Signaling Pathway (AID 914; active means well fitted activation curve with a large enough effect in the signal ratio, with a control signal flat, not every such curve was filed as active; the % refers to the signal ratio; further: potency means the concentration at half of the fitted maximal effect; on activation: % of control where 0% means no effect); conditions: ME-180 (cervical carcinoma) HRE-bla reporter, beta-lactamase ratio, CoCl2, 17 h; activation: active compounds read high
In short: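 Read-out: CCF4 FRET ratio of 460nm to 530nm emission (excitation 405nm) after 2.5 hours at room temperature, taken from HRE-bla ME-180 cells that had been exposed to compound and EC50 CoCl2 for 17 hours.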

[15] = molecular target: Ubiquitin carboxyl-terminal hydrolase 1 (Homo sapiens) (UniProt O94782); test: Inhibitors of USP1/UAF1: Pilot qHTS (AID 504865); conditions: purified USP1/UAF1, Ub-rhodamine cleavage fluorescence; series mostly up to 54.9 µM;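 further: rhodamine fluorescence freed from ubiquitin-rhodamine substrate followed over time; top concentration of the series differs between compounds; on the % scale 0 is the no-effect control and ±100 the full control effect; nearly all actives have a fitted effect of over 35% in size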
In short: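 Enzyme-free wells gave the negative control, while test wells held 1nM USP1/UAF1 preincubated with compound for 15 min at room temperature. Ub-Rho at 150nM final started the reaction, and fluorescence at 480/540 nm was recorded kinetically.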

[16] = molecular target: Cytochrome P450 3A4 (Homo sapiens) (UniProt P08684); test: qHTS Assay for Inhibitors and Substrates of Cytochrome P450 3A4 (AID 884); conditions: recombinant CYP3A4, Luciferin-PPXE luminescence; series mostly up to 57.1 µM; further: potency means the concentration at half of the fitted maximal effect; nearly all actives have a fitted effect of over 50% in size
In short: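 20 nM human CYP3A4 with 25 uM Luciferin-PPXE (at KM) in 200 mM KPO4, preincubated 10 min with compound; NADPH regeneration started a 60 min RT reaction. Luciferin detected by luminescence, normalized to 57 uM ketoconazole as full inhibition.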

[17] = molecular target: Cytochrome P450 2D6 (Homo sapiens) (UniProt P10635); test: qHTS Assay for Inhibitors and Substrates of Cytochrome P450 2D6 (AID 891); conditions: recombinant CYP2D6, luciferin-ME EGE luminescence; series mostly up to 57.1 µM; further: potency means the concentration at half of the fitted maximal effect; nearly all actives have a fitted effect of over 60% in size
In short: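 Human CYP2D6 (5 nM) with 30 uM Luciferin-ME EGE (at Km) in 100 mM KPO4, compound preincubated 10 min, then NADPH regeneration system for 60 min at room temperature. Luciferin read by luminescence; normalized to 1.43 uM quinidine.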

[18] = molecular target: Cytochrome P450 2C19 (Homo sapiens) (UniProt P33261); test: qHTS Assay for Inhibitors and Substrates of Cytochrome P450 2C19 (AID 899); conditions: recombinant CYP2C19, luciferin-H EGE luminescence; series mostly up to 57.1 µM; further: potency means the concentration at half of the fitted maximal effect; nearly all actives have a fitted effect of over 60% in size
In short: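 Luminescent read-out of luciferin formed from Luciferin-H EGE (10uM, equal to KM). Enzyme 5nM in 50mM KPO4; compound added, 10 min at 37C, then NADPH regenerating system for 60 min at 37C. Full inhibition defined by 57uM ketoconazole.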

Glucocorticoid receptor (Homo sapiens), sequence (P04150 whole entry, looked up, the tested form may be a part): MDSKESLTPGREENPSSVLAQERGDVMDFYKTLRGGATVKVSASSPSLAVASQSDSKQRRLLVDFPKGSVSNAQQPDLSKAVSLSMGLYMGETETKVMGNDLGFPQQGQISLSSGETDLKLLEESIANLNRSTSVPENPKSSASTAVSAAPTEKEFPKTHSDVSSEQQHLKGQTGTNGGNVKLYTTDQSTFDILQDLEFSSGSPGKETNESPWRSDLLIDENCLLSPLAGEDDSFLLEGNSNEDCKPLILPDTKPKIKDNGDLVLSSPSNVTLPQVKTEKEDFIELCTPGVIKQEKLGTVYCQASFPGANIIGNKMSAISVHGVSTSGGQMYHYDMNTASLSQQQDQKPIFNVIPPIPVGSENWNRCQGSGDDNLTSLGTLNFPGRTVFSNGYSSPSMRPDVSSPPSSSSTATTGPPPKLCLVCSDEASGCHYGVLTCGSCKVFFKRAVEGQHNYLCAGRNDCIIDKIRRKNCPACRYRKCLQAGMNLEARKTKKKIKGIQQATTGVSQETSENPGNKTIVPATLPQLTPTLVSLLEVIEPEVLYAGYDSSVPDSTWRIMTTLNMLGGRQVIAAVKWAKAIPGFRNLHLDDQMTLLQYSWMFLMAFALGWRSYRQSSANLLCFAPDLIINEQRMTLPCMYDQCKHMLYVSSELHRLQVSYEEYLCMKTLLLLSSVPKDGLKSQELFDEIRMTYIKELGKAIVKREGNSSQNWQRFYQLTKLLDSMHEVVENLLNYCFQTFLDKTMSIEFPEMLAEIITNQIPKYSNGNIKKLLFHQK
Lysosomal acid glucosylceramidase (Homo sapiens), sequence (P04062 whole entry, looked up): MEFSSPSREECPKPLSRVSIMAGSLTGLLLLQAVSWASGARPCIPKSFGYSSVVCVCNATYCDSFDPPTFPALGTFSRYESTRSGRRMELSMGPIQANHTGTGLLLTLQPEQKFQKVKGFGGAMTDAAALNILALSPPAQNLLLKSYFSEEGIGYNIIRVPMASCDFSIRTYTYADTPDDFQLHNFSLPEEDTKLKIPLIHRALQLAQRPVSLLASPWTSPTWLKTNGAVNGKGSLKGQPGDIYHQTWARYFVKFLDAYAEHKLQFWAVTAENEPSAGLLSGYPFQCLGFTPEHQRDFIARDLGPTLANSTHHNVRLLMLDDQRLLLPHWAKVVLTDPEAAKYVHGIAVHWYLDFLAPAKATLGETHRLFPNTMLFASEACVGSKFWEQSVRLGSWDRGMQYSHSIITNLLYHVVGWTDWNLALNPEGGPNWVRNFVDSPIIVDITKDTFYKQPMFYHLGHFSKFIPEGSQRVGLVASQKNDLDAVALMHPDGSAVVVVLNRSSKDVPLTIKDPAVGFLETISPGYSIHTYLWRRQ
Cytochrome P450 3A4 (Homo sapiens), sequence (P08684 whole entry, looked up): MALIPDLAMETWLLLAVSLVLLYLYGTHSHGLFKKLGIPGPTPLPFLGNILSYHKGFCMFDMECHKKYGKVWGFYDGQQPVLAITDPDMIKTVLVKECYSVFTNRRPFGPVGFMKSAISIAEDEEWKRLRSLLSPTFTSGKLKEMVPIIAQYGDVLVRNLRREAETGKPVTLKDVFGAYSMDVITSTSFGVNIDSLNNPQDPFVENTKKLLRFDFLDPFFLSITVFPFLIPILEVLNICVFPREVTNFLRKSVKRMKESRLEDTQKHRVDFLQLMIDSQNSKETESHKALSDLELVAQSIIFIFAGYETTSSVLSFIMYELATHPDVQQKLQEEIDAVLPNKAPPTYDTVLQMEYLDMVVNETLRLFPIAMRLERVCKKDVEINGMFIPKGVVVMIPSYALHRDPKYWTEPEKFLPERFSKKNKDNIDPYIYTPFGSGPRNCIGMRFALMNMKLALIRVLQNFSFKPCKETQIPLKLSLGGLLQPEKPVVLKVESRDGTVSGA
Ubiquitin carboxyl-terminal hydrolase 1 (Homo sapiens), sequence (O94782 whole entry, looked up): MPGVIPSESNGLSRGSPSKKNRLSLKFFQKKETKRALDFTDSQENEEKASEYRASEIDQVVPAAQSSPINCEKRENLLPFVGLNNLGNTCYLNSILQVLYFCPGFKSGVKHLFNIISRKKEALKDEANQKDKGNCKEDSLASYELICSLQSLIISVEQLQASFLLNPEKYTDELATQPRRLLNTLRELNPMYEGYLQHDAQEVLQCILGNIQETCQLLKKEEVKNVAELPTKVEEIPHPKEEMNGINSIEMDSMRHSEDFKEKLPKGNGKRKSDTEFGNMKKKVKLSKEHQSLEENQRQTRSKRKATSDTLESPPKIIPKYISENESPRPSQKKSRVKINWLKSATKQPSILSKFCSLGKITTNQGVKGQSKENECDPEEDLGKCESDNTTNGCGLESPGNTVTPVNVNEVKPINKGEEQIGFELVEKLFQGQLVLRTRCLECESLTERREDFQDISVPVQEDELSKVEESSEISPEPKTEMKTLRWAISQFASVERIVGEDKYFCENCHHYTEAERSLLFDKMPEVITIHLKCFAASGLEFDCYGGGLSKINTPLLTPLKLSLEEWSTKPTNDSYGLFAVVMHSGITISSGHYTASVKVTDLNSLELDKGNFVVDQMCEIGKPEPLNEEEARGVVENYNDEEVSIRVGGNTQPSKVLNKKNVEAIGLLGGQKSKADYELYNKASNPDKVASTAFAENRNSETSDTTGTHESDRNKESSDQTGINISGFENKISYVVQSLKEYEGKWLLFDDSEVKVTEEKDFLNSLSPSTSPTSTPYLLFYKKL
Cytochrome P450 1A2 (Homo sapiens), sequence (P05177 whole entry, looked up): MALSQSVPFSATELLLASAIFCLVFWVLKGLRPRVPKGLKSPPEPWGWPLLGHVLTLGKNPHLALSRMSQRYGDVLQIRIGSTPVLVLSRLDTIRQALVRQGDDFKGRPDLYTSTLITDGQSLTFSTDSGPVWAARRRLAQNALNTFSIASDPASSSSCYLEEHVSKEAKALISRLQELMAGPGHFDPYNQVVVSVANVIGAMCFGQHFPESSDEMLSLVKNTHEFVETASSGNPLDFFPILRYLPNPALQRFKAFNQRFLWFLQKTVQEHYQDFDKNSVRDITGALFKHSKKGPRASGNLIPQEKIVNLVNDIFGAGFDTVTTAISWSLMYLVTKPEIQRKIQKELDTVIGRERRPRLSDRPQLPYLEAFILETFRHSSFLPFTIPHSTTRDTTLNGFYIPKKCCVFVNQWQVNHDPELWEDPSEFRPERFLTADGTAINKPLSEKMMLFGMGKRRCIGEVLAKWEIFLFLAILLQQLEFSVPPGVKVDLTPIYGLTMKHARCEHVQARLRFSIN
Dual specificity protein kinase CLK4 (Homo sapiens), sequence (Q9HAZ1 whole entry, looked up): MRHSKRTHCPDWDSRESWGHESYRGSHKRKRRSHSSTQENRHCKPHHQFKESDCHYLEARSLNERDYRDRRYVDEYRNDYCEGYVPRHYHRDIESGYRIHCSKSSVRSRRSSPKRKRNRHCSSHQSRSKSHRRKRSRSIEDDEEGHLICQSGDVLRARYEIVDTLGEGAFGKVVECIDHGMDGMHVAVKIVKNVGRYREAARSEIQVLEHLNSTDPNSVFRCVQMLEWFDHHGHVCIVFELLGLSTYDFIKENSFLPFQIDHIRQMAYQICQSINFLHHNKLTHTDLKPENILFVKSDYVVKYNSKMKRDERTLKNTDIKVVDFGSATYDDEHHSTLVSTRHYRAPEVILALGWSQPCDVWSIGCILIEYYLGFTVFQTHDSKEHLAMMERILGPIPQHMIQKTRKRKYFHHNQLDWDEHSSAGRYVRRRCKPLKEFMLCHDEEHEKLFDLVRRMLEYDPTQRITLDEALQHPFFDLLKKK
3',5'-cyclic-AMP phosphodiesterase 4B (Homo sapiens), sequence (Q07343 whole entry, looked up): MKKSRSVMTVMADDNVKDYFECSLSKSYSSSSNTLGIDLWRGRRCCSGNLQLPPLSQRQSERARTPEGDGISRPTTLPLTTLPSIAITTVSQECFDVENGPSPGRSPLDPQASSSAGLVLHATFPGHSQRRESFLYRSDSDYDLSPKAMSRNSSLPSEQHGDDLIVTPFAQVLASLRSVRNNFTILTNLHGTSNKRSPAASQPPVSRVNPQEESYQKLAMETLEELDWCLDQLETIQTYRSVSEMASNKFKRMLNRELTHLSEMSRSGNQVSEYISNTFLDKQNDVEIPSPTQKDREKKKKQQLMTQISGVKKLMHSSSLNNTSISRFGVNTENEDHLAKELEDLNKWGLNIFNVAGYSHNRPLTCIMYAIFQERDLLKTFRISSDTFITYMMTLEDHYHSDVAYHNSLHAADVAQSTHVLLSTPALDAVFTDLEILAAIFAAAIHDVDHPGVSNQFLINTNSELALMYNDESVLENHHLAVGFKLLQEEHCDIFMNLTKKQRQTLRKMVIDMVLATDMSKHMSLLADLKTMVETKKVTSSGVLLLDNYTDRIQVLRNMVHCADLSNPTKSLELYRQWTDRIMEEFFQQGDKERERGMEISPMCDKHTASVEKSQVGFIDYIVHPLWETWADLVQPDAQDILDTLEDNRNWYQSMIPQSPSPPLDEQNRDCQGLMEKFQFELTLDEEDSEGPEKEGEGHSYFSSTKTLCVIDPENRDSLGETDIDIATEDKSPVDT
Cytochrome P450 2C19 (Homo sapiens), sequence (P33261 whole entry, looked up): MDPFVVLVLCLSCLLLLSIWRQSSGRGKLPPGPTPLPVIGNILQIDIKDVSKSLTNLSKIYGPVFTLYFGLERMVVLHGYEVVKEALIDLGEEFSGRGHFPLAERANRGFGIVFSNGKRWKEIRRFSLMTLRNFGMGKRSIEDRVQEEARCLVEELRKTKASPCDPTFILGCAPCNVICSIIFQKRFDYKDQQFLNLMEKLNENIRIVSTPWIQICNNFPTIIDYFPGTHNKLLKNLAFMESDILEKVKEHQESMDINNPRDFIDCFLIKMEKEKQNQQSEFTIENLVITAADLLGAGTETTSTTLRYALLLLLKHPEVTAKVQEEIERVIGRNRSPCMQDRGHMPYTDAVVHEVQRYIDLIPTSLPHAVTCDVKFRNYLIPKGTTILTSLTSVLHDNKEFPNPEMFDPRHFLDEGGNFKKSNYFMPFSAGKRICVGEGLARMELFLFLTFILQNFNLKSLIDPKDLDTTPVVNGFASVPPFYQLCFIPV

| Structure (SMILES) | Potency [1] [µM] | activity change, negative = inhibition [2] | Potency [3] | activity change, negative = inhibition [4] | activity, negative = inhibition [5] [%] | Potency [6] [µM] | Potency [7] [µM] | Potency [8] | Potency [9] | Potency [10] | Potency [11] | Potency [12] | outcome [13] | Potency [14] | Potency [15] | Potency [16] | Potency [17] | Potency [18] | activation [14] [%] |
| --- | --- | --- | --- | --- | --- | --- | --- | --- | --- | --- | --- | --- | --- | --- | --- | --- | --- | --- | --- |
| Cc1cccc(CNc2cc(-c3ccccc3Cl)ncn2)c1 | > 11.4 | 13.1% | 3.16 µM (active) | -3.92% | 0.338 | > 46 | > 46 | inactive | inactive | inactive | 28.2 µM (active) | 28.2 µM (active) | inactive | – | – | – | – | – | – |
| O=c1c(-c2ccc(F)cc2)nc2cnc(N3CCOCC3)nc2n1CCc1ccccc1 | > 11.4 | 79.3% [activator] (active) | 25.1 µM (active) | 103% [activator] (active) | – | > 9.22 | > 46 | – | inactive | – | inactive | inactive | inactive | 0.501 µM (active) | inactive | – | – | – | – |
| Cc1cnc(CNc2ccnc(-c3cccc(C#N)c3)n2)cn1 | > 11.4 | -12.1% | 1.26 µM (active) | 16.3% | 6.8 | > 46 | > 46 | inactive | inactive | inactive | 22.4 µM (active) | 15.8 µM (active) | inactive | – | – | – | – | – | – |
| COc1ccc2[nH]cc(CCNc3cc(-c4ccccc4C)ncn3)c2c1 | > 11.4 | -2.94% | 1 µM (active) | -8.49% | -6.58 | > 46 | > 46 | – | inactive | inactive | 25.1 µM (active) | 15.8 µM (active) | inactive | – | inactive | 5.01 µM (active) | 7.94 µM (active) | 7.94 µM (active) | -7.71 |
| CCNc1ncc2nc(-c3ccccc3)c(=O)n(C)c2n1 | > 11.4 | -13.4% | 0.398 µM (active) | -7.59% | -9.07 | > 9.22 | > 46 | inactive | – | – | inactive | inactive | inactive | – | – | – | – | – | – |
| COCCNc1ccnc(-c2ccccc2C)n1 | > 11.4 | -9.97% | 12.6 µM (active) | 3.48% | 15.6 | > 46 | > 46 | inactive | inactive | – | inactive | inactive | inactive | – | inactive | – | – | – | – |

— PubChem BioAssay (NCATS)
